Screening results deposited in PubChem by National Center for Advancing Translational Sciences (NCATS).
rTrxR1 inhibitor = qHTS Assay for Inhibitors of Mammalian Selenoprotein Thioredoxin Reductase 1 (TrxR1): qHTS; AID 588453, 2011; hit rate 1% among 390,000; Potency, µM (highest dose often 114 µM), without a hit: at the highest dose activity change, negative = inhibition, actives largely listed as inhibitors; recombinant rTrxR1, NADPH fluorescence consumption, selenite substrate; also: % is scaled to controls: 0 for no effect and ±100 for the full control effect; nearly all actives have a fitted effect of over 65% in size
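Rat TrxR1 (90 nM in the dispensed reagent) was pre-reduced with 400 uM NADPH for 5 min at room temperature, then incubated with compound for 15 min. After 400 uM selenite was added, NADPH fluorescence (Ex 340/Em 450 nm) was followed for 8 min.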
Glioma ERSR ind = qHTS for Inducers of the Endoplasmic Reticulum Stress Response (ERSR) in Human Glioma: qHTS | U87-MG GRP78 promoter luciferase reporter, 16 h | Potency, µM, for inactives: top-dose activation, hits mostly activators | hit rate 0.02% among 420,000; also: series mostly up to about 76 µM; % of control where 0% means no effect; nearly all actives have a fitted effect of over 35% in size
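Stably transfected U87-MG human glioma cells carrying a GRP78-based luminescent sensor were seeded at 1000 cells/well, pin-dosed with compounds and incubated 16 h. Luciferase reagent was then added, and end-point luminescence was read after 10 min at room temperature.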
12-LOX inh = Primary qHTS assay for inhibitors of human arachidonate 12S-lipoxygenase (ALOX12): Round 2 | purified 12hLO, xylenol orange hydroperoxide absorbance | Potency, µM (highest dose often 108 µM), for inactives: at the highest dose activity change, negative = inhibition, usual class: inhibitors | hit rate 1.1% among 580,000; also: % is scaled to controls: 0 for no effect and ±100 for the full control effect
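Purified human 12hLO (150 nM final) in 25 mM Hepes, 0.01% Triton X-100, pH 7.0 was preincubated 15 min at room temperature with compound. Then 40 uM arachidonic acid was added, 30 min. Hydroperoxide was read by Fe-XO absorbance ratio 573/405 nm.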
TrxR1 substrate = qHTS Assay for Substrates of Mammalian Selenoprotein Thioredoxin Reductase 1 (TrxR1): qHTS; Potency, µM (highest dose often 114 µM), for inactives: top-dose activity change, negative = substrate turnover; Thioredoxin reductase 1, cytoplasmic (Rattus norvegicus), O89049; hit rate 0.01% among 390,000; purified TrxR1 substrate turnover, NADPH consumption readout; AID 588456, 2011; also: % is scaled to controls: 0 for no effect and ±100 for the full control effect; nearly all actives have a fitted effect of over 50% in size
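Rat TrxR1, dispensed at 90 nM, was prereduced with 400 uM NADPH (final) for 5 min at ~22 deg C, then incubated with compound 15 min before 400 uM selenite. A first-read NADPH fluorescence drop versus no-compound background flagged substrates.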
Apoferritin bind = qHTS Assay for Identification of Novel General Anesthetics; Ferritin light chain (Equus caballus), P02791; apoferritin/1-aminoanthracene competitive binding, fluorescence; Potency, µM (highest dose often 77.5 µM), without a hit: at the highest dose activity change, negative = displacement, hits mostly inhibitors; hit rate 0.074% among 350,000; also: % is scaled to controls: 0 for no effect and ±100 for the full control effect; nearly all actives have a fitted effect of over 20% in size
Target sequence (P02791 2-175 limits assumed): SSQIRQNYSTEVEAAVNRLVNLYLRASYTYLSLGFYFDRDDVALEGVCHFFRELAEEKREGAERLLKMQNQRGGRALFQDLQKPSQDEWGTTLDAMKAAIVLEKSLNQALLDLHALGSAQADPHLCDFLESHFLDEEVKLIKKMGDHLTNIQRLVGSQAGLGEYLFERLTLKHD
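Read-out: endpoint 1-AMA fluorescence, excitation 380 nm and emission 535 nm, after compounds sit 10 min at room temperature with 10 uM horse-spleen apoferritin in 50% saturated 1-AMA/PBS. Values come from four-parameter Hill fits.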
mIDH1 inhibitor = qHTS for Inhibitors of mutant isocitrate dehydrogenase 1 (IDH1): qHTS; IDH1-R132H enzyme, NADPH consumption, diaphorase/resazurin fluorescence; Potency, µM (titrated, usually from 76.6 µM), without a hit: at the top dose activity change, negative = inhibition, hits mostly inhibitors; Isocitrate dehydrogenase [NADP] cytoplasmic (Homo sapiens), O75874; hit rate 0.093% among 390,000; also: % is scaled to controls: 0 for no effect and ±100 for the full control effect; nearly all actives have a fitted effect of over 65% in size
Target sequence (O75874 whole entry R132H, stated change not applied): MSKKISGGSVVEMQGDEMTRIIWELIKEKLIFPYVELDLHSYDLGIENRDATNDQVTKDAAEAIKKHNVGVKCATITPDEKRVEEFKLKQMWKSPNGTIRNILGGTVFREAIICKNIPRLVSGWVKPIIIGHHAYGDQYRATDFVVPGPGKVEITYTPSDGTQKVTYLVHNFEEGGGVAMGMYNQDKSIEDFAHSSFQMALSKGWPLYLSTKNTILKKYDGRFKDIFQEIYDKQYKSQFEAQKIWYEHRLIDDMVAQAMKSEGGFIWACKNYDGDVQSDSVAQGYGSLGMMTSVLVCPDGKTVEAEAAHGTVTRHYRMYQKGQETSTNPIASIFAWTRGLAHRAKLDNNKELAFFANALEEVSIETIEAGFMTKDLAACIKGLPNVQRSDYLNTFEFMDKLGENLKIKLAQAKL
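IDH1-R132H (0.5 ug/mL dispensed) in pH 7.5 Tris buffer was preincubated 30 min with compound, then given a substrate mix of 0.016 mM NADPH and 2 mM alpha-KG for 80 min at room temperature; remaining NADPH was read by diaphorase/resazurin fluorescence.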
An asterisk follows results filed as active; i = inactive; ? = inconclusive; · = no result given; [ ] = dose if it differs, or a comment. Sampled rows, rich in hits. Any-hit rate of the full collection: about 1.7%. Calls follow the shape of the dose curve; as a rule, active = well fitted curve in the direction sought with a large enough effect; inconclusive = small, poorly fitted or top-dose-only effect, or another doubt; inactive = no such curve, though single readings can be large; an effect the other way counts as inactive or inconclusive. Potency is read from the fitted curve at half-maximal effect.

SMILES | rTrxR1 inhibitor | Glioma ERSR ind | 12-LOX inh | TrxR1 substrate | Apoferritin bind | mIDH1 inhibitor
N#Cc1ccc(CSc2nnnn2-c2ccccc2)c(F)c1 | · | · | -22% | · | · | ·
O=C(NC1CCCC1)O[C@H]1COCCN(c2nc3ccccc3o2)C1 | · | · | 20%[176 µM] | · | · | ·
COc1cc(CC(=O)N2CCN(C(=O)c3cccc4ccccc34)CC2)cc(OC)c1OC | · | · | 0% | · | · | ·
CSc1cccc(Nc2nc(SC)nc(-c3ccccc3)c2C#N)c1 | · | · | 34% | · | · | ·
CCn1c(SCC(=O)N/N=C/C=C/c2ccco2)nc2ccccc21 | 45µM* | 4% | ? | -9% | ? | 5%
COc1ccc(C(=O)NC(=S)Nc2ccc(CN3CCOCC3)cc2)cc1Cl | 33% | -6% | 32µM* | 2% | -23% | 5%
COc1ccc(/C=N/n2c(-c3ccc(C)cc3)n[nH]c2=S)cc1OC | -15% | -6% | 10µM* | -7% | -14% | 2%
CSc1nnc(-c2cc3c(s2)-c2ccccc2CC3)o1 | 55%[57.1 µM] | 7% | 0% | 237%[57.1 µM] | 34% | 5%
Cc1ccc(-c2nc(CS(=O)(=O)CC(=O)NC3CCCCCC3)c(C)o2)cc1 | 79µM* | -2% | 18% | 7% | -6% | -1%
C#CCOCCOCCOCCNc1nc(N2CCN(C(=O)[C@H](CCCCN)n3cc(CCCC)nn3)CC2)nc(N2CCN(C(=O)[C@H](Cc3ccc(O)cc3)n3cc(CCO)nn3)CC2)n1 | 14µM* | -5% | · | 10%[57.1 µM] | -16% | -9%
CC(C)(C)c1ccc(COC(=O)CN2C(=O)NC3(CCCC3)C2=O)cc1 | -3% | -1% | -2% | -11% | · | -1%
O=C(c1ccc(Cl)cc1)N1CC2(CCN(Cc3ccncc3)C2)OCc2ccccc21 (centres undefined) | · | · | -1%[6.33 µM] | · | · | ·
COc1ccc2nc(NC(=O)c3nc(S(=O)(=O)Cc4ccccc4F)ncc3Cl)sc2c1 | 0% | -9% | -1% | -6% | -21% | -10%
Cc1ccc2nc(/C(C#N)=C/c3ccc(O)c(O)c3)[nH]c2c1 | -13% | 19% | 7.1µM* | -4% | ? | 9%
CCOC(=O)CSc1ccc2nnc(-c3ccccc3)n2n1 | 18% | -4% | -17% | 16% | -9% | 3%
C=CCC(O)[C@H](Cc1cnc2ccccc2c1)[C@H](/C=C/CCCC)c1ccccc1 (some centres undefined) | 3% | -2% | · | -8% | -20% | ·
Brc1ccc(-c2nn3c(-c4ccco4)nnc3s2)o1 | 28µM* | 1% | ? | -1%[57.1 µM] | ? | -1%
O=S(=O)(NCC(c1ccco1)S(=O)(=O)c1cccs1)c1ccc(Cl)cc1 (centres undefined) | 0.63µM* | 1% | -7% | 4%[57.1 µM] | -8% | -8%
CCn1c(-c2ccccc2F)nc2cc(NC(C)=O)cc(C(=O)N(C)Cc3cn(C)nc3C)c21 | · | -5% | 0% | · | · | ·
CCCC[N+](CCCC)(CCCC)CCCC | · | · | 11µM* | · | · | ·
O=C(C1=C(O)C(=O)N(c2nncs2)C1c1ccccc1)c1cccs1 (centres undefined) | · | · | 0.56µM* | · | · | ·
Cc1cc(C(=O)Nc2ccccc2C)c2ccccc2n1 | 26% | -5% | -26% | 6% | -11% | 20%
Cc1ccc(C(=O)N2CC[C@H](c3n[nH]c(C)n3)[C@H](NC(=O)C3CCOCC3)C2)cc1 | · | · | 3% | · | · | ·
CC1=C(C(=O)OCc2ccccc2)C(c2ccccc2[N+](=O)[O-])NC(=O)N1C (centres undefined) | 11% | 0% | 16µM* | -4% | 0% | -6%
Fc1ccccc1Nc1n[nH]c(=S)s1 | -26%[57.1 µM] | 4% | 25µM* | 0%[57.1 µM] | -9% | 3%
SMILES | rTrxR1 inhibitor | Glioma ERSR ind | 12-LOX inh | TrxR1 substrate | Apoferritin bind | mIDH1 inhibitor
Cc1ccccc1CNC(=O)c1cnc2ccccc2n1 | · | · | 4.5µM* | · | · | ·
CCOc1c(CN(C)C(=O)Cn2cccc(OC)c2=O)cccc1OC | · | · | -23% | · | · | ·
CCSc1nc2sc3c(c2c(=O)[nH]1)CCc1ccccc1-3 | 15% | -3% | -7% | 2% | -12% | 8%
CC(C)(O)C#Cc1ccc(-c2nccn2-c2cccc(-n3cncn3)c2)cc1 | · | · | 117% | · | · | ·
COc1ccc(C(=O)CCS(=O)(=O)c2ccc(C)cc2)cc1 | 14µM* | -18% | 23% | 0% | -6% | -5%
CCOC(=O)N1CCN(Cc2c(O)ccc3ccccc23)CC1 | 13µM* | 0% | -162% | 11% | -8% | 10%
O=C1N(CCC2CCOC2)c2ccccc2NC12CCNCC2 (centres undefined) | · | · | 54% | · | · | ·
O=C(c1ccco1)N1CCN(CC(=O)N2CCCc3c2c(=O)oc2ccc(O)cc32)CC1 | 16µM* | 1% | -7% | -9%[57.1 µM] | 6% | 3%
CCN(Cc1cc2ccc(C)cc2[nH]c1=O)C(=O)c1ccc(C(C)(C)C)cc1 | · | · | -2% | · | · | ·
O=C(/C=C/c1cccnc1)c1cccc(O)c1 | -58% | -15% | 8.9µM* | -17%[57.1 µM] | -7% | 3%
O=C(O)c1cc(C(=O)O)cc(N2C(=O)c3ccccc3C2=O)c1 | · | · | 1% | · | · | ·
Cc1nc([C@@H]2CN(S(=O)(=O)C(C)C)C[C@H]2C(N)=O)n[nH]1 | · | · | 50µM* | · | · | ·
Cn1c(-c2cccc(Br)c2)cnc1NCc1ccccc1O | 24% | -1% | 14µM* | -4% | -14% | 0%
C[C@@H](c1ccccc1)N1C[C@@H](COCc2ccccc2)Oc2cc(N3CC[C@@H](N(C)C)C3)ccc2S1(=O)=O | · | · | -42% | · | · | ·
Cn1c(=O)c2c(ncn2CCC(=O)NCC(F)(F)F)n(C)c1=O | · | · | 20% | · | · | ·
Cc1ccc(S(=O)(=O)c2nc(-c3ccccc3Cl)oc2N(C)C)cc1 | ? | -4% | · | 11% | -11% | 3%
CCCCC(CC)CNC(=S)NCc1ccc(C)cc1 (centres undefined) | · | · | 32µM* | · | · | ·
CC(=O)Oc1ccc(N2C(=O)C3C4C=CC(C5CC45)C3C2=O)cc1[N+](=O)[O-] (centres undefined) | 45µM* | -4% | -11% | -11% | -10% | -10%
CCOC(=O)C1C(=O)C(C(=O)OCC)C(c2cccnc2)NC1c1cccnc1 (centres undefined) | 3.2µM* | -3% | -1% | 22%[57.1 µM] | 55% | 2%
COc1cccc(NC(=S)N/N=C2/CCCCc3ccccc32)c1 | 11% | 1% | 45µM* | 5% | -3% | -2%
O=C(Cc1ccc(Cl)cc1)N1CCN(c2ccc(F)cc2)CC1 | -3% | 0% | 3% | 6% | -13% | 0%
COC(=O)c1nn2c(C(F)(F)F)cc(-c3ccc(Br)o3)nc2c1Br | 6.3µM* | -2% | -22% | 10% | -5% | 1%
